Calls of active or inactive are those of the source. Unless noted, the rule behind the calls is not given here.

Assay [1] is described as follows: compound effects on lung adenocarcinoma cell viability – A549, calcein-AM fluorescence, 48 h, basal, profiling panel (AID 1162). Note: test concentration not given here. The following applies: higher = more signal.
Assay [2] is described as follows: compound effects on differentiated 3T3-L1 adipocyte viability – cell-based, 3T3-L1 adipocytes, calcein-AM fluorescence, 48 h, basal, profiling panel (AID 1163). Note: test concentration not given here. Particulars: 3T3-L1 adipocytes viability, higher = more signal.
A short description of assay [3]: compound effects on hepatocellular carcinoma cell viability – HepG2, calcein-AM fluorescence, 48 h, basal, profiling panel (AID 1164). Note: test concentration not given here. Particulars: higher = more signal.
A short description of assay [4]: compound effects on multiple myeloma cell viability – MM1S, calcein-AM fluorescence, 48 h, basal, profiling panel (AID 1165).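 Note: viability of MM1S multiple myeloma cells under basal unstimulated conditions; test concentration not given here.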 The following applies: higher = more signal.
Assay [5] can be described thus: calcein-AM signal in unstimulated myeloma cells – cell-based, calcein-AM fluorescence, 48 h, PK04 Diversity Set, profiling panel (AID 1166).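 Note: cells grown under basal conditions without added stimulus; test concentration not given here.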 Particulars: RPMI8226 myeloma viability, higher = more signal.
Assay [6] can be described thus: JC-1 mitochondrial signal, unstimulated HepG2 cells – cell-based, JC-1 fluorescence, 24 h, 100 nL compound, profiling panel (AID 1167). Note: test concentration not given here. Particulars: HepG2 mitochondrial potential, higher = more signal.
Assay [7] can be described thus: JC-1 mitochondrial signal, unstimulated adipocytes – cell-based, JC-1 fluorescence, 3T3-L1 adipocytes, 24 h, 100 nL compound, profiling panel (AID 1168). Note: test concentration not given here. Particulars: JC-1 mitochondrial fluorescence, higher = more signal, called active from +8 up or from −8 down.
Assay [8] is described as follows: JC-1 mitochondrial signal, unstimulated myeloma cells – cell-based, JC-1 fluorescence, RPMI8226, 24 h, 100 nL compound, profiling panel (AID 1169). Note: test concentration not given here. The following applies: JC-1 mitochondrial potential fluorescence, higher = more signal.
The nature of assay [9]: JC-1 mitochondrial signal, unstimulated MM1S myeloma – cell-based, JC-1 fluorescence, 24 h, 100 nL compound, profiling panel (AID 1170). Note: test concentration not given here. Particulars: MM1S mitochondrial potential, higher = more signal.
Assay [10] is described as follows: resazurin metabolic signal in A549 cells – cell-based, resazurin fluorescence, 24 h, PK04 Diversity Set, profiling panel (AID 1171). Note: test concentration not given here. The following applies: A549 viability, higher = more signal, called active from +8 up or from −8 down.
Assay [11] is described as follows: resazurin metabolic signal in HepG2 cells – cell-based, resazurin fluorescence, 24 h, PK04 Diversity Set, profiling panel (AID 1172). Note: test concentration not given here. Particulars: HepG2 viability, higher = more signal. On the technique in general: Alamar Blue is a resazurin reagent that responds to reducing activity.
Assay [12] in a line: budding yeast growth changes without added modifier – OD600, strain BY4716, 24 h, basal condition, primary screen (AID 1173). The following applies: S. cerevisiae BY4716 growth, OD600, 24 h; higher = more signal, called active from +8 up or from −8 down.
The nature of assay [13]: viability profiling in MM1S myeloma cells – cell-based, resazurin fluorescence, basal, 24 h, PK04 Diversity Set, profiling panel (AID 1174). Note: test concentration not given here. Particulars: higher = more signal, called active from +8 up or from −8 down.
In assay [14] the target is Dihydroorotate dehydrogenase (quinone), mitochondrial (Plasmodium falciparum (isolate 3D7)) (UniProt Q08210). Put plainly: inhibition of P. falciparum DHODH – biochemical, C-terminal His tag, absorbance 600 nm, primary screen (AID 1175).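 Note: recombinant parasite enzyme with a five histidine tag at its C terminus; test concentration not given here.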 The following applies: PfDHODH enzyme, DCIP absorbance 600 nm; higher = more signal, called active from +8 up or from −8 down.
Assay [15] is described as follows: inhibition of PAO1 biofilm formation – strain PAO1, LB-PBS medium, absorbance 600 nm, primary screen (AID 1176). Note: test concentration not given here. The following applies: P. aeruginosa PAO1 growth/biofilm, A600, 12 h; higher = more signal.
Assay [16] can be described thus: growth modulation of vineyard yeast isolate – strain RM11-1a, OD600, basal, 24 h, primary screen (AID 1177).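 Note: cultures grown under basal conditions with no added stressor; test concentration not given here.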 Particulars: S. cerevisiae RM11-1a growth, OD600, 24 h; higher = more signal, called active from +8 up or from −8 down.
A short description of assay [17]: growth of efflux-deficient E. coli DRC39 – strain DRC39, OD650, 24 h, E. coli filamentation inducers, primary screen (AID 1178).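 Note: growth measured as culture turbidity by optical density at 650 nm; test concentration not given here.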 The following applies: E. coli DRC39 acrAB, higher = more signal, called active from +8 up or from −8 down.
The nature of assay [18]: growth of efflux-deficient E. coli DRC39 – strain DRC39, OD650, 48 h, E. coli filamentation inducers, primary screen (AID 1179).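 Note: screen aims at cell division blockers that make cells filament.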 The following applies: E. coli DRC39 delta-acrAB growth, higher = more signal, called active from +8 up or from −8 down.
A short description of assay [19]: viability profiling in RPMI8226 myeloma cells – cell-based, resazurin fluorescence, basal, 24 h, PK04 Diversity Set, profiling panel (AID 1180).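 Note: RPMI8826 multiple myeloma cell line at 5000 cells per well; test concentration not given here.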 The following applies: higher = more signal.
Assay [20] addresses E3 ubiquitin-protein ligase XIAP (Homo sapiens) (UniProt P98170). The assay is described as follows: small molecules binding XIAP protein – biophysical, small-molecule microarray, fluorescence 635 nm, primary screen (AID 1181).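 Note: score merges 667 nm emission and signal to noise over triplicate slides.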 Particulars: higher = more signal.

E3 ubiquitin-protein ligase XIAP (Homo sapiens), sequence (P98170 whole entry, looked up): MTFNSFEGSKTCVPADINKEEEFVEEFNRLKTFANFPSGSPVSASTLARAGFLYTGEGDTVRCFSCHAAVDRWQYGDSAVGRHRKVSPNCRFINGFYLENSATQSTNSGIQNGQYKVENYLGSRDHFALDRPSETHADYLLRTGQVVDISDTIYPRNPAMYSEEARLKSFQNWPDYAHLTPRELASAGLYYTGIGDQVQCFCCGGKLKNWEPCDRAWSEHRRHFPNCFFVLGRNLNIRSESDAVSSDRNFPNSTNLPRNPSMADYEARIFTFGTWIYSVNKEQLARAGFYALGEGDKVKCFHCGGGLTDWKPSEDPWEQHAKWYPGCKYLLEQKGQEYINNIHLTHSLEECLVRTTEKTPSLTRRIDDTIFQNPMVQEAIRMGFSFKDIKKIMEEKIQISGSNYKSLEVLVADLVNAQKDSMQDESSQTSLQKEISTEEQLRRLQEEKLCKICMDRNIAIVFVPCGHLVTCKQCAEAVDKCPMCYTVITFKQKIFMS
Dihydroorotate dehydrogenase (quinone), mitochondrial (Plasmodium falciparum (isolate 3D7)), sequence (Q08210 whole entry, looked up): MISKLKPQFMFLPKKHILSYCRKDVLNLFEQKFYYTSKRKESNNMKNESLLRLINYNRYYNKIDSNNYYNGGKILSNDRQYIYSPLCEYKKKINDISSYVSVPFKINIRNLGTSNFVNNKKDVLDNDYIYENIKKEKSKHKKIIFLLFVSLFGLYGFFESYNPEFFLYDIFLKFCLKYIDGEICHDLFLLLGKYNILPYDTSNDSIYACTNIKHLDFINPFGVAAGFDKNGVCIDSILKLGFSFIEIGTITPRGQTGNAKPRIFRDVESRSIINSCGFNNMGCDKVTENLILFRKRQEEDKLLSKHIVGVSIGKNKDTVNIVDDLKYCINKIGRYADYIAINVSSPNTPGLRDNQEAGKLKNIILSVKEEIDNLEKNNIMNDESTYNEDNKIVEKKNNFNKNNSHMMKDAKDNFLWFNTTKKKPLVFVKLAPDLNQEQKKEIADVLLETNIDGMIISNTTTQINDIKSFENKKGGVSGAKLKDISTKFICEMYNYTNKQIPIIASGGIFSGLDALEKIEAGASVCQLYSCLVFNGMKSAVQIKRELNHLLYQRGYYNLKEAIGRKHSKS

As to `CN(C)C(=O)[C@]1(Cc2ccccc2N=[N+]=[N-])N=C(c2ccc(OCCCO)cc2)O[C@@H]1c1ccccc1N=[N+]=[N-]`, the z-score is 0.03 in assay [1]; 0.899 in assay [2]; -0.468 in assay [3]; -3.3 in assay [4]; -3.67 in [5]; 1.53 in [6]. Further, the z-score in assay [7] is 1.41 (inactive); in assay [8], -0.946; in assay [9], -1.8; in [10] it was -2.16 (inactive); in [11], -1.08; in assay [12], -1.57 (inactive). Also, the z-score in assay [13] was -2.65 (inactive); in assay [15], 0.438 (inactive); in assay [16], 0.667 (inactive); in assay [17], 1.01 (inactive); in [18], 2.07 (inactive); in assay [19], -3.87. In addition, the composite z-score in assay [14] was -0.828 (inactive); in assay [20], -0.178.
`CC(C)(C)OC(=O)CC[C@]1(C(=O)N2CCOCC2)N=C(c2ccc(OCCCO)cc2)O[C@H]1c1ccccc1N=[N+]=[N-]`: the z-score in assay [1] is 0.901; in [2] it was 0.232; in assay [3], 0.556; in [4], -0.474; in assay [5], -0.337; in assay [6] it was 1.27. The z-score in assay [7] was 3.46 (inactive); in assay [8] it was -0.252; in [9], 0.103; in assay [10] it was 1.03 (inactive); in [11] it was 0.548; in assay [12], -0.515 (inactive). In addition, the z-score in [13] is -0.095 (inactive); in [15] it was -0.0684 (inactive); in assay [16], 0.207 (inactive); in assay [17], 0.453 (inactive); in assay [18], 0.314 (inactive); in assay [19], 0.187. The composite z-score is -0.793 (inactive) in [14] and 0.115 in assay [20].
For `Cc1ccc(S[C@]2(C(=O)NC3CC3)CC(=O)N(Cc3ccccc3)[C@@H]2c2ccc(CO)cc2I)cc1`, the z-score in [1] is 2.11; in [2] it was 0.388; in assay [3], 0.935; in assay [4], -1.99; in assay [5], -2.06; in [6], 1.55. The z-score in assay [7] was 0.679 (inactive); in [8] it was -0.525; in [9], -1.26; in assay [10], 0.618 (inactive); in [11], 0.417; in assay [12] it was -3.23 (inactive). Also, the z-score in assay [13] was -2.45 (inactive); in assay [15] it was 0.751 (inactive); in assay [16] it was -1.46 (inactive); in assay [17], 0.714 (inactive); in assay [18], 0.753 (inactive); in [19], -1.71. The composite z-score in assay [14] is -1.47 (inactive); in [20], -0.252.
As for `CC(=O)NCCCC[C@@H]1NC(=O)[C@@H]2C[C@H](C(=O)NCCCCCNC(=O)CS)[C@H](c3cccc(OCCO)c3)N2C1=O`, the z-score is 0.189 in assay [1]; 0.767 in assay [2]; -0.884 in assay [3]; 0.28 in assay [4]; 0.403 in assay [5]; -1.12 in assay [6]. Further, the z-score was -0.843 (inactive) in assay [7]; 0.436 in assay [8]; -0.892 in [9]; 0.131 (inactive) in assay [10]; 0.77 in assay [11]; -0.719 (inactive) in [12]. Further, the z-score in assay [13] was 1.37 (inactive); in [15] it was 0.879 (inactive); in [16] it was -0.86 (inactive); in assay [17], 0.295 (inactive); in [18] it was -0.171 (inactive); in assay [19], 0.739. Further, the figures for the composite z-score in [14] and in [20] were -29.3 (active) and -0.13, respectively.
Consider `COC(=O)[C@@]1(Cc2ccc(F)cc2)[C@H]2c3cc(C(=O)N4CCCC4)n(Cc4ccc(S(C)(=O)=O)cc4)c3C[C@H]2CN1C(=O)c1ccccc1`, for which the z-score in [1] was 0.0676; in [2] it was 0.582; in [3] it was -0.035; in assay [4], -1.23; in assay [5] it was -1.35; in [6] it was 2.11. In addition, the z-score in assay [7] is -1.3 (inactive); in assay [8] it was 0.611; in assay [9], -0.583; in [10], 0.039 (inactive); in assay [11], -0.608; in assay [12] it was 1.01 (inactive). Moreover, the z-score was -1.03 (inactive) in [13]; 1.09 (inactive) in assay [15]; 0.458 (inactive) in assay [16]; -1.12 (inactive) in [17]; -0.704 (inactive) in [18]; -0.948 in assay [19]. The composite z-score in assay [14] is -0.159 (inactive); in [20] it was 0.261.
Take `O=C1[C@@]23C=C(Br)[C@H](C[C@@H]2CCOC3)[C@@]12CO2`: the z-score in [1] is 0.845; in [2] it was -0.711; in assay [3] it was -0.0809; in [4], -1.89; in [5], -0.491; in assay [6], -1.08. The z-score in assay [7] is -0.0633 (inactive); in assay [8], -0.849; in assay [9], -0.688; in assay [10] it was -0.309 (inactive); in [11], 0.165; in [12], -1.85 (inactive). Also, the z-score was 0.0335 (inactive) in [13]; 0.261 (inactive) in assay [15]; -0.0503 (inactive) in assay [16]; 0.297 (inactive) in [17]; 0.319 (inactive) in assay [18]; 0.428 in assay [19]. In addition, the composite z-score was -0.0887 (inactive) in [14] and 0.188 in [20].
Turning to `COCCOC(=O)N1C(=O)[C@@]2(c3cc(C#CCNC(N)=O)ccc31)[C@H](C(=O)N1CCN(c3ncccn3)CC1)[C@H]1C(=O)O[C@H](c3ccccc3)[C@H](c3ccccc3)N1[C@@H]2c1ccc(OCCO)cc1`, the z-score was 0.572 in assay [1]; 0.148 in [2]; 0.548 in assay [3]; 0.63 in assay [4]; 0.287 in [5]; -2.07 in assay [6]. The z-score is 1.6 (inactive) in assay [7]; -0.863 in assay [8]; -1.51 in [9]; -0.465 (inactive) in assay [10]; -0.488 in [11]; 1.51 (inactive) in assay [12]. The z-score is -0.814 (inactive) in assay [13]; 2.43 (inactive) in assay [15]; 2.16 (inactive) in assay [16]; 0.142 (inactive) in [17]; 0.567 (inactive) in assay [18]; -0.83 in assay [19]. Besides, the composite z-score in assay [14] is -0.0103 (inactive); in [20] it was 0.0627.
For the molecule `CCCCCN1CC=CC23O[C@@H]4C=CCCOC(=O)C4[C@H]2C(=O)N(CCCCCO)[C@@H]3C1=O` (stereo not given in full), the z-score in assay [1] was 0.0264; in assay [2] it was -1.3; in assay [3], 0.542; in [4] it was 1.8; in assay [5], 1.74; in assay [6], 0.301. Moreover, the z-score in assay [7] was -0.0303 (inactive); in assay [8], 0.159; in [9], -0.849; in assay [10] it was 0.26 (inactive); in [11] it was 0.476; in assay [12] it was 0.388 (inactive). The z-score in assay [13] was 0.66 (inactive); in assay [15], -0.304 (inactive); in assay [16], 0.467 (inactive); in [17] it was 0.685 (inactive); in [18], 0.67 (inactive); in assay [19], 0.802. Also, the composite z-score in assay [14] is -0.185 (inactive); in assay [20] it was 0.263.

The record behind these values is PubChem BioAssay.
